# HepG2 viability = kills HepG2 cells in TGF-b inhibitor counter-screen; Potency, µM (series often up to 46.1 µM), without a hit: at the top dose activity change, negative = cytotoxicity, usual class: cytotoxic; actives 0.76% (n = 410,000); AID 588856; HepG2 CAGA-GFP viability, ATP luminescence, 18 h; further: potency means the concentration at half of the fitted maximal effect
#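 CellTiter-Glo luminescence gave cytotoxicity after 18 hours at 37 degrees C. The cells were HepG2 CAGA-GFP in 1% FBS DMEM, stimulated with 500 pg/mL TGF-beta after compound addition. %Activity was normalised to no-cell wells (complete cell-killing) and DMSO (no toxicity), and curves were fitted and classified.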
# TDP1 cell CPT = DT40-hTDP1 cell growth loss with CPT | chicken DT40 Tdp1-/-;hTDP1 cells + 20 nM CPT, ATP luminescence, 48 h | Potency, µM (top dose mostly 46.2 µM), for the others: top-dose activity change, negative = growth inhibition, most hits filed as inhibitors | actives 12% (n = 420,000); further: potency means the concentration at half of the fitted maximal effect; on the % scale 0 is the no-effect control and ±100 the full control effect; nearly all actives have a fitted effect of over 55% in size
#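 Cell growth measured by CellTiter-Glo luminescence after a minimum 48 h, 37 C compound exposure with 20 nM CPT in Tdp1-knockout DT40 cells stably expressing hTDP1, seeded 400/well; qHTS titration format.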
# DT40 TDP1 no CPT = qHTS for Inhibitors of human tyrosyl-DNA phosphodiesterase 1 (TDP1): qHTS in cells in absence of CPT; AID 686978, 2013; actives 15% (n = 420,000); DT40 Tdp1-/- hTDP1 cells, no CPT, ATP luminescence, 48 h; Potency, µM (top dose mostly 46.2 µM), without a hit: at the highest dose activity change, negative = growth inhibition, actives largely listed as inhibitors; further: potency means the concentration at half of the fitted maximal effect; on the % scale 0 is the no-effect control and ±100 the full control effect; nearly all actives have a fitted effect of over 55% in size
#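 DT40 Tdp1-/-;hTDP1 cells, no CPT (DMSO vehicle only), 400 cells/well; compounds pin-transferred; ≥48 hr, 37 °C; CellTiter-Glo 30 min RT dark, luminescence read.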
# ASM inhibitor = blocks human secretory acid sphingomyelinase | placental ASM, HMU-PC fluorogenic substrate, 60 min | P17405 | Potency, µM (titrated, usually from 57.5 µM), for the others: at the highest dose activity change, negative = inhibition, usual class: inhibitors | AID 504937 | actives 0.006% (n = 340,000); further: potency means the concentration at half of the fitted maximal effect
# Target sequence (P17405 47-631 limits assumed): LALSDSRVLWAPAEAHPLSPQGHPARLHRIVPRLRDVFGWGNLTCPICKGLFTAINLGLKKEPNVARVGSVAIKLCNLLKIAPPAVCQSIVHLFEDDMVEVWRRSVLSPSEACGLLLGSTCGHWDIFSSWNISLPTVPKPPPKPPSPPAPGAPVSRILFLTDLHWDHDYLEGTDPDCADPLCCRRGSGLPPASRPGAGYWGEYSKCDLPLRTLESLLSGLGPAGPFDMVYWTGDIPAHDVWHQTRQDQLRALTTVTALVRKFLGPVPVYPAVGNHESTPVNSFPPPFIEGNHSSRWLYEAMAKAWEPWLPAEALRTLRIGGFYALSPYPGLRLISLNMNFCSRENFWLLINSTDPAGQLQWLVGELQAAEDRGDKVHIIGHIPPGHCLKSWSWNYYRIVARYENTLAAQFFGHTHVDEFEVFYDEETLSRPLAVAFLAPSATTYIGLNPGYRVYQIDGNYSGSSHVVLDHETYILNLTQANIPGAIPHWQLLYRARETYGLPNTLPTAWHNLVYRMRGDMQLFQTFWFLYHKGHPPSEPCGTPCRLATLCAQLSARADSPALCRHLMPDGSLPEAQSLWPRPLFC
#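 Fluorogenic HMU-PC substrate (9 uM final) is turned over by placental ASM in 60 min at 37 C after a 10 min compound preincubation. Reaction ended by alkaline stop (pH 10), with fluorescence read at 386/447 nm.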
# IL-1B inflam inh = inhibitors of inflammasome signaling (IL-1 beta secretion); activity change, % at 57.5 µM; THP-1 LPS/ATP IL-1B secretion, AlphaLISA, 16 h; active compounds read low; actives 4.7% (n = 360,000); in the data active means activity change below about -50%; inconclusive means mostly about -30% to -49%; further: on the % scale 0 is the no-effect control and ±100 the full control effect
#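 Secreted IL-1B measured by AlphaLISA bead assay after 16 h compound exposure of THP-1 cells; compounds (final up to 57.5 uM) added 1 h before LPS (250 ng/mL) and ATP (1.25 mM) stimulation; lower signal means less secretion.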
# TGFb inhibitor = inhibitors of TGF-b signaling; Potency, µM (titrated, usually from 46.1 µM), for the others: top-dose activity, negative = inhibition, usual class: inhibitors; actives 1.2% (n = 410,000); HepG2 CAGA-GFP TGF-b/SMAD3 reporter, GFP fluorescence, 18 h; TGF-beta stimulated, 500 pg/mL final; further: potency means the concentration at half of the fitted maximal effect; on the % scale 0 is the no-effect control and ±100 the full control effect; nearly all actives have a fitted effect of over 65% in size
#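 Per well, imaged GFP fluorescence of HEPG2 CAGA-GFP cells gives the signal; cells get compound, then TGF-beta (500 pg/mL final), 18 h at 37 degrees C; %Activity versus -TGF-beta and +DMSO controls.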
# The depositor's hits bear a star; ? = inconclusive; . = no result shown; ! = not confirmed by another sample; [ ] = dose if it differs, or a comment. Only some compounds are listed: those with a hit (about 19% of all), similar ones and a draw of the others. Unless noted, the call rests on the fitted dose curve; in most records, active means well fitted curve in the direction sought with a large enough effect; inconclusive means small, poorly fitted or top-dose-only effect, or another doubt; inactive means no such curve, though single readings can be large; an effect the other way counts as inactive or inconclusive.
SMILES,HepG2 viability,TDP1 cell CPT,DT40 TDP1 no CPT,ASM inhibitor,IL-1B inflam inh,TGFb inhibitor
Cc1ccc(S(=O)(=O)N2CCCCC2)cc1C(=O)Nc1ccc(N2CCOCC2)cc1,-38%,?,13µM*,0%,6,10%
COc1ccc(CCNC(=O)CCn2c(=O)c3ccccc3n(Cc3ccccc3)c2=O)cc1OC,-3%,?,18µM*,.,.,-6%
COc1cc(CNc2ccccc2SC)cc(OC)c1OC,-18%,21µM*,21µM*,-2%,-2,-25%
COc1ccc(Cl)cc1Nc1ncnc2c1nc1n2CCCC1,-29%,12µM*,16µM*,.,.,-18%
COC(=O)C1CCN(S(=O)(=O)CCNC(=O)c2ccc(F)cc2)CC1,11%,-17%,-5%,8%,-26,-11%
CCc1ccc(NC(=O)CSCc2nc(N)nc(Nc3ccccc3CC)n2)cc1,-22%,15µM*,?,-2%,?,-31%
COc1ccc(CC2(CO)CCN(Cc3cnn(-c4ccccc4OC)c3)CC2)cc1,-15%,?,10µM*,6%,-9,-7%
COc1ccc(C(=O)NCC(c2cccnc2)N2CCN(c3ccccc3OC)CC2)cc1 (stereo not given),-49%,18µM*,12µM*,.,.,?
Fc1ccccc1Nc1ncnc2c1nc1n2CCCCC1,-31%,?,?,.,.,?
CC(=O)N1CCN(S(=O)(=O)c2cccc(C(=O)OCc3ccc(F)cc3)c2)CC1,-20%,?,18µM*,.,7,-22%
COc1ccc(S(=O)(=O)N2CCN(Cc3cccc(Cl)c3)CC2)cc1,-15%,?,?,4%,-14,?
CCOC(=O)C(C)Oc1cccc2c(=O)n(CC(=O)NCc3ccc4c(c3)OCO4)ccc12 (stereo not given),-19%,2.6µM*,2.3µM*,0%,-20,?
COc1ccc(NC(=O)c2oc3ccccc3c2NC(=O)c2ccco2)c(OC)c1,3%,6.3µM*,?,43%,8,-10%
CC(C)c1ccc(N(CC(=O)NCc2ccco2)C(=O)CCC(=O)Nc2nccs2)cc1,-18%,-7%,?,-23%,?,-10%
c1ccc(COc2ccc(OCCN3CCCCC3)cc2)cc1,-24%,?,-61%,1%,-2,11%
CCOc1ccccc1C(=O)NCc1nc2cccnc2n1Cc1ccc(C)cc1,-12%,18µM*,16µM*,.,.,-34%
Cc1c(C=O)c2ccccn2c1C(=O)c1cccc([N+](=O)[O-])c1,10%,?,?,-13%,10,-1%
Cc1cccc(C)c1NC(=O)NNC(=O)c1cc(C(C)(C)C)nn1Cc1ccccc1,-79%,-15%,?,0%,-4,?
CC1=C(CC(=O)O)c2cc(F)ccc2/C1=C\c1ccc(S(C)=O)cc1 (stereo not given),-4%,12µM*!,?,16%,13,0%
CCOC(=O)c1c(N)c(C#N)cn1-c1ccccc1,-2%,-30%,1%,6%,-5,-4%
C=CCNC(=O)c1n[nH]c2c1CC(C(C)(C)CC)CC2 (stereo not given),-6%,?,?,5%,-2,?
CC(C)CSc1ccc(S(=O)(=O)NCC(=O)O)cc1[N+](=O)[O-],-12%,2%,-5%,3%,18,1%
CCCn1c(=N)n(CC(O)COc2cccc(C)c2)c2ccccc21 (stereo not given),-55%,16µM*,15µM*,-1%,?,-1%
Cn1c(=O)n(C)c2cc(NS(=O)(=O)c3ccccc3)ccc21,-1%,?,-6%,0%,-8,8%
CCOc1cc(N2C(=O)CC3CS(=O)(=O)CC32)c(OCC)cc1NC(=O)c1ccccc1 (stereo not given),-79%,?,21µM*,2%,21,0%
SMILES,HepG2 viability,TDP1 cell CPT,DT40 TDP1 no CPT,ASM inhibitor,IL-1B inflam inh,TGFb inhibitor
O=C(COC(=O)/C=C/c1ccc(OC(F)F)cc1)NC1CCCC1,-43%,-15%,-19%,1%,14,16%
Cc1nc(SCC(=O)NCc2ccco2)nc(C)c1C,1%,7%,7%,4%,14,0%
CCOC(=O)c1c(C)[nH]c(C)c1C(=O)COC(=O)c1cccnc1SC,-25%,?,-28%,-3%,-28,-3%
O=C(Nc1nnc(-c2ccco2)o1)c1ccc2ccccc2c1,-8%,?,21µM*,-7%,-2,?
COCCNc1nc2c(c(=O)n(C)c(=O)n2C)n1Cc1c(F)cccc1Cl,-16%,1.8µM*,2.6µM*,.,.,?
Cc1nc(C)c(CC(=O)N2CCOc3ccc(CN4CCOCC4)cc3C2)s1,.,-2%[9.04 µM],?,.,.,.
Clc1ccc(Cn2c(/C=C/c3ccco3)nc3ccccc32)cc1,8%,?,?,79%,-94*,3%
O=C(c1cnn(C(=O)c2cccc(S(=O)(=O)N3CCOCC3)c2)c1)c1ccccc1O,34%,1%,-3%,0%,10,24%
O=C(CCN1CCC(c2ccc(Cl)s2)=N1)c1ccc(Cl)s1,-31%,?,?,5%,-19,-30%
O=c1c(O)c(-c2ccc(O)cc2)oc2cc(O)ccc12,.,27µM*,30µM*,.,.,.
CCOc1ccccc1NC(=O)Cn1c(=O)n(Cc2ccco2)c(=O)c2ccc(C(=O)NC3CCCC3)cc21,-14%,?,23µM*,.,.,7%
COc1cc(C2c3c(-c4ccccc4O)n[nH]c3C(=O)N2Cc2ccco2)ccc1OCC(C)C (stereo not given),-111%,?,18µM*,.,.,?
NC(=O)c1nn(-c2ccccc2)nc1NC(=O)CSc1nnnn1-c1ccc(Cl)cc1,-16%,?,16µM*,-1%,-13,3%
CCOc1ccc2[nH]cc(S(=O)(=O)c3ccc(F)cc3)c(=O)c2c1,-6%,9.2µM*,9.2µM*,-3%,30,-10%
O=C(Cn1c(-c2cccs2)cc2ccccc21)N1CCN(c2ccc(F)cc2)CC1,-4%,?,?,.,.,-10%
CCc1noc(C)c1C(=O)Nc1nc(-c2ccc(NC(C)=O)cc2)cs1,-13%,16µM*,21µM*,-1%,4,-12%
CCC(C(=O)NCc1ccccc1OC)n1nc(C)n2c(cc3sccc32)c1=O (stereo not given),-26%,?,?,.,.,?
O=C(Nc1c(C(=O)Nc2ccc(F)cc2)oc2ccccc12)c1cc2ccccc2o1,-9%,?,18µM*,.,.,6%

# Screening results: PubChem BioAssay, National Center for Advancing Translational Sciences (NCATS)
